Data as given in PubChem BioAssay AID1347426 (Functional Genomics Laboratory (NCATS/FGL), 2020).
Out of some 31,000 sequences screened, about 1,400 (4.5%) were called active. The sample as a whole holds a higher share of actives than the screen did. Unmarked numbers belong to inactive results.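 How the source made its calls: active means median seed-adjusted z-score above 1 or below -1; inactive means the rest.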

assay: Novel Modifiers of Survival Motor Neuron (SMN) Protein: Gene Identification via Genome-wide siRNA Screen; conditions: HEK293T SMN2-luciferase reporter, siRNA knockdown, 72 h; actives lie on both sides;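 further: luminescence tracks full-length SMN protein made from the SMN2 reporter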
In short: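 Steps: spot 1 pmol siRNA, add Lipofectamine RNAiMax in serum-free DMEM, seed HEK293T SMN2–luciferase reporter cells; incubate 72 h at 37 °C; add ONE-Glo; normalize luminescence to control siRNA, log10, MAD. Candidates: |MAD| > 1.0.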

Sequence	median seed-adjusted z-score
ACAAGACUUAUGCAAGAUATT against XRCC6BP1	0.128
GCUCGAUCCCUGCAGAUUATT against LCOR	-0.0435
AGACCUAGCAUGGACCAGATT against GUCY2E	0.61
GCUCAAAUUGUUUUGCGUUTT against AKR1D1	0.211
CGACCUUCAAAGUUAACAATT against CLIP1	0.853
CCAGGUCACGAGUCAAGUATT against KTI12	0.0814
GCAGAGACCUACAAAAAGATT against RCN3	-2.44 (active)
GUCUUUACUCUUCAACUGATT against THBS4	-0.28
GAAUUAUGGAUGACGAUAATT against CAPSL	-0.168
GGAUGGUAGUGUCUGACUUTT against MGLL	0.288
CAAUAGGAUUGGUCACCAATT against PNPT1	0.0729
GUUCAGCACUCAUUAGACATT against ZNF17	0.579
GGAGUUCAUCAAUAUGAAUTT against MLF1	0.258
GCAUUGAUCCUCAGAGUAATT against PTPRU	0
ACAUUUAGGUUGUAAACCATT against PLA2G12A	0.139
CCAUGACUGUCAAUCGUCATT against GFM1	-0.0641
GGCUCUCUGUCAACUAUGATT against MGC21874	-0.354
CCGGCUACACCUUCCGUAATT against DNAJB8	-1.09 (active)
CUAUAGAUGUGAUCAGUGUTT against ZNF32	0.034
GGGAGAUCUUCGACUCAUATT against ADRBK1	0
CAAUCACUCAGGAACAAAUTT against CHMP6	-1.81 (active)
GGAUUUGGAGUAGAUCAAUTT against TIAL1	-0.985
GAUGAUUUUUGGAGACCUATT against TRPV5	0.0879

Sequence	median seed-adjusted z-score
GGCAGAUAACUGAACGAGATT against HECW2	0.38
UGUUCAGCCUUGACUCAAATT against RHOU	-1.44 (active)
AAAUCCCGGUGAUCAUCGATT against MAP1LC3A	0
GGCUUAACUUUAGUGUUGATT against PRDM2	1.12 (active)
AGAAGAUCGGAAUUCUUUATT against RGPD5	-0.0931
CAUUCUGUGGUGAAACAUUTT against SCLY	0.00396
AGAUCAUUGCUUUCAGUGATT against PRDX1	0.288
CAUGCGGUCUUAGAAAUGATT against HNRPUL1	-0.047
CAGUGUUAGUCAUAUCGUATT against DHX36	0.165
GCCUAUUCAUCGGAAGGUATT against SENP2	0
GAUACUACCCUGAUCAUAUTT against TMTC3	0.266
ACUUGGAUCAUUUCCCUGATT against SLC13A5	0
GCAGCCCUGAUGUCCAGUATT against EFS	-0.299
AGUGCAAAAACGUGCUGAATT against AURKAIP1	0.067
GCUGCGGCAUGAUCACUAATT against LBXCOR1	0.0938
GAGGCAAUAUGAAACGAGUTT against CKMT2	-0.862
GAGUGAUAUGGAUAGUGAATT against TTC18	-1.15 (active)
GCCUUUCAUCAGAUCUUCUTT against DBX1	0.0137
GCAUGAACGCGGUCAUGAUTT against RAB40C	-0.161
GGUGAAUAUUUAUCGUCUATT against CHD1	-1.03 (active)
GAGACGAGGAGGAAACUUUTT against DDX27	-0.131
CGUCCUAAUCUCAAUCUUATT against CD200	-0.0135
CAGCAACCAUGGAAAUCGATT against MYST4	0.138

Sequence	median seed-adjusted z-score
CAGUAAGAAGGGUUCAAUATT against BTK	-0.0648
CGGCCUUCAUCGCAGUACATT against SLC7A5	0.00397
CUCUGAACCAAAUCGUUUATT against DPP8	-0.0209
GGAGAACCAGUGGAAUUCATT against LIN28B	0.407
GACGACUUCUUGAACAGAATT against ZNF207	-3.1 (active)
GGAAUACCUUAUUGAUGUATT against CST8	-0.0126
GACCGACUGCAGAACAAUATT against PDE6B	-0.336
UCCUAACCUCAGAAACUGATT against CAPS	-1.25 (active)
ACUCAGUGGAGGUCACCAATT against EIF3F	-0.0214
ACUCAACUCUGAUACUCCATT against DMRTC2	0
GCCUAUUCAGAACACCAAUTT against TBP	-1.25 (active)
GGAUUUUGCCUUAGCGGUATT against OSBPL8	0.231
AUUUAUUUGUUGAGGUUAUTT against PIM3	-1.01 (active)
CAGUCGAUGUCCAUGAAUATT against LRRN1	-0.407
CACCUACUGUAGAGGUGAATT against GPRC6A	0
CCAUUGAUCUGCACUACUATT against NUP85	0.948
UCUACGACGUGGACGGUAATT against RCVRN	0.562
AGCACGAAGGCAAACCCUATT against CRIP1	-0.622
GAUGAUAGCCAAACCCUCATT against ZNF626	0.185
CCCUUCUUGUUUACAUGAATT against SLC25A43	0
GCCGGCCUGUGAAAUAUGATT against MAP3K3	-0.182
CAAGAUCUAUGAUAAGGAUTT against GUCA1B	0
CCCUUACCCAAAACGAGAATT against CDK8	-1.47 (active)
